The text below walks through data of PubChem BioAssay (NCI).

Compounds without any hit were thinned out: in the full panel of roughly 83,000, 20% have a hit.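 Testing used 96-well plates and a 48-hour single-concentration exposure. Example: -40 means 40% of the starting cells died.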 Values without a mark were called inactive. Calls of active or inactive are those of the source. How the source made its calls: active means growth percent below 10; inactive means the rest.

Holding throughout (assay): NCI-60 one-dose screen, 48 h (100 = growth as untreated, 0 = no growth, -100 = all killed)
Conditions in all cases: 10 µM unless noted

The test system of assay [1] is DU-145 prostate.
Assay [2] relates to K-562 leukemia.
The test system of assay [3] is MALME-3M melanoma.
The subject of assay [4] is MDA-MB-231 breast.
Assay [5] has as its system SF-268 CNS.
Assay [6] deals with SF-539 CNS.
For assay [7], the system named is UACC-257 melanoma.
Assay [8] concerns M14 melanoma.
Assay [9] concerns HCT-15 colon.
The subject of assay [10] is HT29 colon.
The test system of assay [11] is SNB-75 CNS.
In assay [12] the test system is SNB-19 CNS.
Assay [13] deals with PC-3 prostate.
The test system of assay [14] is SK-MEL-5 melanoma.
Assay [15] relates to UACC-62 melanoma.
Assay [16] deals with LOX IMVI melanoma.
For assay [17], the system named is SK-MEL-28 melanoma.
For assay [18], the system named is RXF 393 renal.
Assay [19] has as its system SF-295 CNS.
For assay [20], the system named is U251 CNS.

`Cc1ccc(S(=O)(=O)N(CCc2ccc(Cl)cc2)S(=O)(=O)c2ccc(C)cc2)cc1`: the growth in assay [1] was 105%; in assay [2], 70%; in [3] it was 93%; in assay [4] it was 108%; in assay [5] it was 99.8%; in assay [6], 96.8%. The growth in [7] was 92.4%; in assay [8], 106%; in [9], 94.5%; in assay [10] it was 86%; in assay [11], 67.7%; in [12], 94.6%. Moreover, the growth in assay [13] is 85.9%; in assay [14], 87.6%; in [15], 78.1%; in [16] it was 92.4%; in assay [17], 93.9%.
For `COc1cccc(/C=C2/C(=O)N(Cc3ccco3)SC2=S)c1OC`, the growth in assay [1] is 102%; in assay [2], 51.2%; in [3], 98.8%; in [4], 100%; in assay [5], 99%; in assay [6] it was 102%. Also, the growth in assay [7] is 89.6%; in [8] it was 105%; in assay [9], 97.2%; in [10] it was 90.1%; in assay [11] it was 71.8%; in assay [12], 107%. The growth was 103% in assay [13]; 97.5% in [14]; 93.8% in [15]; 33.8% in assay [16]; 101% in assay [17].
For the compound `CN(C)CC(=O)Nc1ccc(Cn2nnc3c2C(=O)c2nnn(Cc4ccc(NC(=O)CN(C)C)cc4)c2C3=O)cc1`, the growth in [1] is -96.2% (active); in assay [3], -81.2% (active); in [4] it was -14.2% (active); in [18], -77.4% (active); in [5], -49.1% (active); in [19] it was -87.4% (active). Also, the growth in assay [7] was -71.1% (active); in assay [8] it was -89.4% (active); in assay [9], 1.94% (active); in assay [10], -52.5% (active); in assay [11] it was -92.8% (active); in assay [12], -75.1% (active). The growth was -82.1% (active) in assay [20]; 1.37% (active) in [13]; -95% (active) in assay [14]; -66.1% (active) in assay [15]; -30.6% (active) in [16]; -47.5% (active) in assay [17].
Regarding `O=C(CNC1C2CC3CC(C2)CC1C3)Sc1nnc2sc3ccccc3n12` (stereo not drawn), the growth in [1] was 110%; in assay [3], 95.2%; in assay [4], 81.5%; in [18], 114%; in [5], 101%; in assay [19], 94.2%. Also, the growth in assay [6] is 94.3%; in assay [7], 116%; in assay [8], 104%; in assay [9], 105%; in assay [10] it was 106%; in [11], 76.5%. For the same compound, the growth in [13] was 77.4%; in [14] it was 93.9%; in [15] it was 88.2%; in [16] it was 94.5%; in assay [17] it was 112%.
As to `Nc1ccc(Nc2nccc(-c3ccc4ccccc4c3)n2)cc1`, the growth is 67.4% in assay [1]; 59.5% in assay [3]; 46.8% in assay [4]; 50.3% in assay [18]; 49.9% in assay [5]; 64.8% in assay [19]. Further, the growth in assay [6] was 55.4%; in assay [7] it was 58.6%; in assay [8] it was 26.8%; in assay [9] it was 25%; in assay [10] it was 14.3%; in assay [11], 39%. For the same compound, the growth is 62.9% in assay [12]; 58.7% in [13]; 47.3% in assay [14]; 32.2% in assay [15]; 38.1% in [16]; 57.2% in [17].
For `CC(C)CC(CC1=CCC2CC1C2(C)C)C1=C(O)C(C)(C)C(=O)C(C)(C)C1=O` (stereo not drawn), the growth was 33.6% in assay [1]; 13.9% in assay [3]; -6.26% (active) in [4]; 7.5% (active) in assay [18]; 21.4% in assay [5]; -24.3% (active) in assay [19]. Also, the growth in assay [6] was 17%; in assay [7] it was -23.2% (active); in assay [8], 20.3%; in [9], 13.5%; in [10], 1.62% (active); in assay [11] it was 19.7%. In addition, the growth in assay [12] was 16%; in [13] it was 5.09% (active); in [14], -31.2% (active); in assay [15], 9.64% (active); in assay [16] it was 6% (active); in [17], 28.8%.
For `CN(C)C(=O)c1cc2cnc(Nc3ccc(-c4csc5c(=O)cc(N6CCNCC6)oc45)cc3)nc2n1C1CCCC1`, the growth in assay [1] was 29.9%; in assay [3], 60.2%; in [4] it was 9.91% (active); in [18] it was -78.6% (active); in assay [5] it was 19.2%; in [19] it was 15.2%. For the same compound, the growth was -33% (active) in assay [6]; 64.4% in [7]; 19.9% in assay [9]; -15.1% (active) in [10]; 20.5% in [11]; 24.9% in [12]. Moreover, the growth in assay [13] was 10%; in [14] it was 28.5%; in assay [15], 24.6%; in assay [16] it was -62.9% (active); in assay [17], 40.7%.
`CC(=O)/C(=C/c1cccc(Cl)c1)C(=O)c1ccccc1`: the growth is 92.2% in assay [1]; 85.5% in assay [3]; 84.8% in assay [4]; 93.1% in assay [18]; 79.2% in [5]; 96.1% in assay [19]. Besides, the growth was 105% in [6]; 72.3% in [7]; 73.1% in assay [8]; 70% in [9]; 67.7% in assay [10]; 84.7% in assay [11]. Besides, the growth in [12] is 94.3%; in [13], 63.1%; in assay [14], 89.9%; in [15] it was 83.3%; in assay [16], 6.93% (active); in [17] it was 90.9%.
On to `COc1ccc2nc3cc(Cl)ccc3c(N3CCN(c4ccnc(N5CCOCC5)n4)CC3)c2c1`, for which the growth in assay [1] is 24.2%; in [3] it was 80.3%; in [4], 45.1%; in assay [18], 8.55% (active); in assay [5], 45.3%; in assay [19] it was 88.7%. Moreover, the growth in assay [7] was 76.9%; in assay [8], 86.6%; in assay [9] it was 8.96% (active); in assay [10], -18.2% (active); in [11], 66.8%; in assay [12] it was 95.5%. Also, the growth in assay [20] was 64.2%; in assay [13], 67.2%; in assay [14], 88.4%; in assay [15] it was 91.9%; in assay [16], -59% (active); in [17], 35.9%.
